Experimental data taken from PubChem BioAssay (NCI).
This is part of a sample that, as a whole, favours compounds with a hit. Of some 79,000 tested, about 15% had one in any assay. No stated cut-off is given here; in the data, active means growth inhibition above about 70%; inactive means the rest.

Columns and labels:
[1] = NCI Yeast Anticancer Drug Screen. Data for the rad50 strain (AID 155);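 further: 0% = growth of vehicle-only cultures of the same strain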; conditions: S. cerevisiae rad50 strain growth inhibition; at 50.0 µM; hits give high values
In short: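 Readout: growth inhibition relative to vehicle-treated cultures. Compound exposure was carried out in a genetically defined yeast strain deficient in DNA damage repair.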

[2] = NCI Yeast Anticancer Drug Screen. Data for the mec2-1 strain (AID 157); conditions: S. cerevisiae mec2-1 strain, at 50.0 µM, hits give high values
In short: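 Each compound was tested on mec2-1 yeast, a strain altered in DNA damage repair or cell cycle control. Growth inhibition is reported relative to vehicle.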

[3] = NCI Yeast Anticancer Drug Screen. Data for the sgs1 mgt1 strain (AID 161);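 further: 0% = growth of cultures given vehicle only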; conditions: S. cerevisiae sgs1 mgt1 strain, at 50.0 µM, hits give high values
In short: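 Test agents were incubated with a DNA-repair-mutant yeast strain. Growth was then read and compared against vehicle-treated controls.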

[4] = NCI Yeast Anticancer Drug Screen. Data for the cln2 rad14 strain (AID 165);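 further: 0% = growth equal to vehicle treated cultures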; conditions: S. cerevisiae cln2 rad14 strain, at 50.0 µM, hits give high values
In short: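 Test compounds were added to cln2 rad14 yeast cultures; inhibition of growth was then determined by comparison with vehicle treatment.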

[5] = NCI Yeast Anticancer Drug Screen. Data for the bub3 strain (AID 167); conditions: S. cerevisiae bub3 mutant strain, at 50.0 µM, hits give high values
In short: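 Readout: yeast growth inhibition, expressed relative to vehicle-only wells. The test organism is a mutant strain from a panel with lesions in DNA repair or checkpoint genes.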

[6] = NCI Yeast Anticancer Drug Screen. Data for the mlh1 rad18 strain (AID 175); conditions: S. cerevisiae mlh1 rad18 strain growth inhibition; at 50.0 µM; hits give high values
In short: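 Inhibition values reflect reduced growth of mutant yeast versus vehicle-treated controls following compound exposure; the mutations affect DNA damage repair.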

Measured: growth inhibition

CCOc1ccccc1NC(=O)Nc1cccc2ccccc12
inactive: [1] -3.5% | [2] 3.75% | [3] 3.65% | [4] -22.3% | [5] -6.8% | [6] -15.4%

CNC(=O)c1ccccc1CC1(O)CCCC1
inactive: [1] -9.85% | [2] -15.5% | [3] -0.5% | [4] 8.5% | [5] -9.75% | [6] -25.1%

Nc1ccc(/C=C/C(=O)O)cc1
inactive: [1] -9.1% | [2] -6% | [3] 11.6% | [4] 10.8% | [5] 2.55% | [6] 9.95%

CN1C/C(=C\c2ccccc2)C2=NN(C(N)=S)[C@H](c3ccccc3)[C@@H]2C1
inactive: [1] 3.5% | [2] -18.1% | [3] -5.85% | [4] 10.9% | [5] -19.8% | [6] -16.9%

COc1cc([N+](=O)[O-])cc(C=O)c1O
inactive: [1] 6.8% | [2] 28.4% | [3] 0.7% | [4] -67.5% | [5] -38.8% | [6] 11.7%

CC(=O)OCC(CBr)(CBr)COC(C)=O
inactive: [1] 8.85% | [2] -41.4% | [3] -6.05% | [4] -102% | [5] -20.8% | [6] 23.1%

C=C1C(=O)[C@@]23CC1C(O)[C@@H](OC(C)=O)[C@@H]2C1(C)C(OC(C)=O)C[C@@H](OC(C)=O)C(C)(C)[C@@H]1C[C@H]3OC(C)=O (stereo not given in full)
inactive: [1] 16.1% | [2] 11.9% | [3] 14% | [4] 22.4% | [5] 2.05% | [6] 0.15%

Cc1ccc(NC(=O)CCC(CC(=O)C(C)(C)C)=NNC(=O)C(=O)NN)cc1C
inactive: [1] -25.8% | [2] -19.3% | [3] -19.4% | [4] -23.5% | [5] -7.4% | [6] -22.2%

COc1ccc(C2C3=CONC3CC3CCCCC32)cc1 (stereo not given)
inactive: [1] 4.5% | [2] -34.5% | [3] -0.4% | [4] 8.25% | [5] 6.25% | [6] 6.5%

N#CC1C=Cc2ccccc2N1C(=O)Oc1ccccc1 (stereo not given)
inactive: [1] 1.5% | [2] 14.3% | [3] 10.6% | [4] 18.6% | [5] -7.8% | [6] 16.6%

O=C(ON(Cc1ccccc1)Cc1ccccc1)c1ccccc1
inactive: [1] -7.8% | [2] 1.95% | [3] 20.4% | [4] -14.8% | [5] 28.1% | [6] 10.8%

CC1(C)O[C@H]2[C@H](O)C[C@](O)(CO)C[C@H]2O1
inactive: [1] 1.3% | [2] 3.85% | [3] -0.65% | [4] -27.6% | [5] -9.25% | [6] 1.25%

Cc1nc2c(N3CCOCC3)ncnc2o1
inactive: [1] 5.15% | [2] -1.05% | [3] -5.5% | [4] -27.4% | [5] -15.3% | [6] 7.75%

Cc1ccc(-n2cnc(C(=N)C#N)c2N)cc1
inactive: [1] -15.6% | [2] -31.7% | [3] -10% | [4] -12.1% | [5] 9.55% | [6] -13.1%

c1ccc(-c2ccc3c4ccccc4ccn23)cc1
inactive: [1] 9.2% | [2] -4.1% | [3] 8.9% | [4] 17.7% | [5] 12.7% | [6] 23.9%

FC(F)(c1nnnn1Cc1ccccc1)C(F)(F)C(F)(F)C(F)(F)C(F)(F)C(F)(F)C(F)(F)C(F)(F)c1nnnn1Cc1ccccc1
inactive: [1] 10.2% | [2] 13.7% | [3] -11.7% | [4] -2.65% | [5] 7.95% | [6] 19.3%

CCOC(=O)CN1C(=O)C(=O)N(c2ccc(OC)c3ccccc23)C1=O
inactive: [1] -46.1% | [2] -17.2% | [3] -54.7% | [4] -40% | [5] -1.3% | [6] -27.6%

CCCCCCCCNC(C(=O)c1ccccc1)c1ccccc1 (stereo not given)
inactive: [1] 10.1% | [2] 11.7% | [3] 16% | [4] 14% | [5] 14.2% | [6] 26.8%

CC(C)(C#N)OC(=O)Nc1c(Cl)cccc1Cl
inactive: [1] 2.4% | [2] -23.2% | [3] 5.15% | [4] 3.6% | [5] 11.2% | [6] 6.5%

CCN(CC)CCN(CCN(CC)CC)c1ccc2ccccc2c1
inactive: [1] 18.9% | [2] -12.8% | [3] 7.3% | [4] 5.05% | [5] 16.2% | [6] 32.5%
